Assay outcomes: PubChem BioAssay, Paczesny and Yang Labs, IUPUI and University of Michigan
Only a selection was taken, and hits are over-represented in it overall.
ST2 inh – inhibitors of human ST2 (IL1RL1) binding to IL-33, primary screen, biochemical, AlphaLISA; inhibition, % for hits at 17 µM; Interleukin-1 receptor-like 1 (Homo sapiens), Q01638; AlphaLISA ST2-Fc/biotin-IL-33 interaction, 1 h; AID 1259354, 2018; 78,000 compounds, 2.3% hits; in the data active = inhibition above about 30%
Target sequence (Q01638 whole entry, looked up): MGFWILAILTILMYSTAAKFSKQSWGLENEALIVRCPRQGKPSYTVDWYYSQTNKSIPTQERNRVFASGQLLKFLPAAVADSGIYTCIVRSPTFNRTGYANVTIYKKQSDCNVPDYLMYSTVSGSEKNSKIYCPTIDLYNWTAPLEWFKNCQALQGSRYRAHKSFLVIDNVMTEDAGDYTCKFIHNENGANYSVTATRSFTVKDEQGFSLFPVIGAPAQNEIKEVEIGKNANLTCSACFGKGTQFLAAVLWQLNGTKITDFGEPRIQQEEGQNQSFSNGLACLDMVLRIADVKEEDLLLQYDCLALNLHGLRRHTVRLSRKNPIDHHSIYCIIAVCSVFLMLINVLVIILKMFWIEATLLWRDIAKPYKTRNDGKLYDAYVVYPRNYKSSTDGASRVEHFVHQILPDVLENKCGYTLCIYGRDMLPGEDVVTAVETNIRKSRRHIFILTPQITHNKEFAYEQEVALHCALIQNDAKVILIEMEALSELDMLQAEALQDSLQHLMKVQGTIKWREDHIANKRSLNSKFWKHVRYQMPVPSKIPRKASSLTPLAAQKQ
Each line names hits and unclear results; the compound was inactive in the other large screens.

COc1ccc(C2CC(c3ccccc3)=NN2C(=O)c2ccc(F)cc2)cc1 (stereo not drawn)	none
O=C(NCCNc1ccc(Cl)cc1[N+](=O)[O-])c1ccc(Br)o1	none
Cc1nc([N+](=O)[O-])cn1CC(=O)c1ccccc1	none
C=CCOc1ccc(/C=C2/SC(=Nc3ccccc3)NC2=O)cc1OCC	ST2 inh 37%
COc1ccc(/C=C2/SC(=Nc3ccccc3)NC2=O)c(OC)c1OC	ST2 inh 45%
Cc1cc(=O)[nH]c(C)c1NC(=O)c1cccc(CN2CC[C@H](O)C2)c1	none
CC(C)OCCCNC(=O)CN1C(=O)/C(=C\c2ccc(C(F)(F)F)cc2)Sc2ccccc21	none
Cc1ccc(N=Cc2nc(-c3ccccc3F)oc2O)c(C)c1	ST2 inh 33%
CN(C)c1ccc(CN2C[C@H](O)C[C@H]2c2nc(-c3ccccn3)no2)cc1	none
COc1ccc(N2COc3ccc(Cl)cc3C2)cc1	ST2 inh 37%
Cc1ccc(NC(=O)c2cccc([N+](=O)[O-])c2)cc1C	none
Cc1ccc(NC(=O)c2ccc(NS(=O)(=O)c3cccs3)cc2)cc1F	none
C=CCSc1nnc2c(n1)OC(c1ccccn1)Nc1ccccc1-2 (stereo not drawn)	none
COCCC(=O)Nc1cc(C(=O)N(C)C(C)c2nc(C)cs2)cc2nc(-c3ccccc3)n(C)c12 (stereo not drawn)	none
O=C1/C(=C\c2cccc([N+](=O)[O-])c2)N=C2CCCCCN12	ST2 inh 36.0%
CC(C)C1CC(CCNCc2ccco2)(c2ccccc2)CCO1 (stereo not drawn)	none
CC1=NN(c2ccccc2)C(=O)C1C1c2ccccc2Oc2ccccc21 (stereo not drawn)	none
COc1cc2oc(-c3ccccc3)cc(=O)c2c(O)c1OC	none
COc1cc(/C=C2/SC(=Nc3ccccc3)NC2=O)ccc1O	ST2 inh 38%
COc1ccc(-c2noc([C@@H]3C[C@H](NCc4cc5ccccc5o4)CN3C)n2)cc1	none
COc1ccc(C2C(C(=O)Nc3ccc(C)cc3C)=C(C)Nc3nnnn32)cc1OC (stereo not drawn)	none
COc1ccc(Cl)cc1C(=O)Nc1ccc(C)c(-c2nc3ncccc3o2)c1	ST2 inh 35.0%
CCOc1ccccc1N1C(=O)CC(Nc2ccc(N3CCOCC3)cc2)C1=O (stereo not drawn)	ST2 inh 51.0%
CCOc1ccccc1Nc1ncnc2c1cnn2-c1ccc(Cl)cc1	none
COc1ccccc1-c1nnc(NC(=O)c2ccc(S(=O)(=O)N3CCCCC3C)cc2)o1 (stereo not drawn)	none
CC(=O)N(c1ccc(C)c(C)c1)C1C=CS(=O)(=O)C1 (stereo not drawn)	none
NC(=O)c1cccn1Cc1cccc(Cl)c1	none
O=C1CCN(C(=O)c2nn(CCc3ccccc3)c3c2CN(C(=O)Cc2cccs2)CC3)CCN1	ST2 inh 33%
COc1ccccc1N1CCN(Cc2cc(OC)c(O)c([N+](=O)[O-])c2)CC1	none
CCOc1ccc(N2C(=O)/C(=C\c3ccccc3OC)N=C2c2ccc(OC)c(OC)c2)cc1	ST2 inh 39.0%
COC(=N)CN1C(=O)c2ccccc2S1(=O)=O	none
CC1Cc2ccccc2N1S(=O)(=O)c1ccc2c(c1)CCC(=O)N2 (stereo not drawn)	none
OC[C@H]1O[C@@H](OCCc2ccccc2)[C@H](O)[C@@H](O)[C@@H]1O	none
C=CCNC(=O)c1cnn2c(C)c(Cc3ccccc3)c(C)nc12	none
Cc1cc(C(=O)N2CCOc3c(O)cc(-c4ccccc4C)cc3C2)n[nH]1	none
CN(Cc1ccc2nsnc2c1)Cc1ccccc1C(=O)O	none
Cc1cc2c(c(=O)[nH]1)C(=O)O/C2=C\c1cccs1	none
Cc1cc(N2CCN(C)CC2)nc2ccc(NC(=O)CCC(=O)NC3CCCC(C)C3C)cc12 (stereo not drawn)	none
COc1cc(CN2CC(=O)N(Cc3cccnc3)CC(OC)C2)ccc1OCc1ccccc1 (stereo not drawn)	none
Cc1nnc(NC(=O)c2ccc(C(C)C)cc2)s1	ST2 inh 92%
O=C(Cc1cccs1)N1CCC(Cc2ccccc2)CC1	none
Cc1c(C(=O)NCc2cccnc2)oc2ccc(S(=O)(=O)N3CCOCC3)cc12	none
CC(=O)N1CCc2cc(Br)cc(S(=O)(=O)CCC(=O)N3CCc4ccccc43)c21	none
Cc1c(C(=O)NC2CCCC2)oc2ccc(S(=O)(=O)N3CCC(C)CC3)cc12	none
COCC1CCCCN1Cc1nc(N2CCN(C(C)=O)CC2)c2cccc(C)c2n1 (stereo not drawn)	none
CN(c1ccccc1)c1ncnc(N)c1[N+](=O)[O-]	none
Cn1c(CN2C[C@H](O)C[C@H]2c2nc(-c3ccccc3)no2)nc2ccccc21	none
COc1cccc(NC(=O)O[C@@H]2CO[C@H]3[C@@H]2OC[C@@H]3Nc2nccc(-c3ccc(-c4ccccc4)cc3)n2)c1	none
Cc1ccc2nc(NC(=O)CSCC(=O)O)sc2c1	none
Cc1cc(Cl)ccc1OCC(=O)Nc1ccccc1C(F)(F)F	none
O=C(COC(=O)c1cc(=O)[nH]c2ccccc12)c1ccc(OCc2ccccc2)cc1	none
Cc1ccc(S(=O)(=O)Cc2noc([C@@H]3C[C@@H](O)CN3Cc3ccccc3[N+](=O)[O-])n2)cc1	ST2 inh 31.0%
CCOc1ccc(-c2nc3s/c(=C\C=C\c4ccccc4OC)c(=O)n3n2)cc1	none
OC(COCc1ccc2c(c1)OCO2)CN1CCN(c2cccc(Cl)c2)CC1 (stereo not drawn)	none
N=C1S/C(=C\c2ccc(N3CCOCC3)cc2)C(=O)N1c1ccc(Br)cc1	ST2 inh 32.0%
COc1cccc2c1OCC(C(=O)N1CCc3c(nc(C)[nH]c3=O)C1)C2 (stereo not drawn)	none
CN1CCN(CCCNC(=O)c2ccc3c(c2)NC(=O)C(N2CCOCC2)S3)CC1 (stereo not drawn)	none
CC(C)C(NC(=O)C1CCCCC1)C(=O)Nc1ccc(F)c(Cl)c1 (stereo not drawn)	none
Cc1ccc(C2=N/C(=C\c3cccc(F)c3)C(=O)O2)cc1[N+](=O)[O-]	none
CCn1ncnc1C(C)NCC(=O)NCc1ccccc1F (stereo not drawn)	none
Cn1cc(I)c(-c2nc(-c3nonc3N)no2)n1	none
CC(C)CCNC(=O)C1c2c(n(C)c3ccccc23)SCC(=O)N1CCC(C)C (stereo not drawn)	none
COc1ccc(OC)c(C2C=C(Nc3ccccc3)C(=O)N2c2ccccc2)c1 (stereo not drawn)	none
O=C(CNS(=O)(=O)c1ccc(Br)s1)NCc1cccnc1	none
CCn1cc(C(=O)N2CCN(C)CC2)c2cc(OC)c(OC)cc2c1=O	none
CN1CCN(C(=O)CN2C(=O)S/C(=C\c3ccc(Cl)cc3)C2=O)CC1	none
Cc1ccc(S(=O)(=O)N2C[C@H]3C[C@H](O)[C@H](O)C[C@H]3C2)c(F)c1	none
COc1ccc(-c2nc3ccccc3[nH]c2=O)cc1	none
O=C1C(=Cc2ccc(-c3ccc(Cl)c([N+](=O)[O-])c3)o2)C(=O)c2ccccc21	none
N#C/C(=C\c1cc(Cl)ccc1O)c1nc2ccccc2[nH]1	ST2 inh 35%
CC(Oc1ccccc1)C(=O)Nc1cccc(Cl)c1 (stereo not drawn)	none
CC1CCCCN1CCNC(=O)COc1ccc2c(c1)C(=O)CC(C)(C)O2 (stereo not drawn)	none
CCOC(=O)C1CCCN(C(=O)c2cn(CC)c(=O)c3cc(OC)c(OC)cc23)C1 (stereo not drawn)	none
CCn1cc(C(=O)N2CCCC2)c2cc(OC)c(OC)cc2c1=O	none
Cc1ccc(NC(=O)CC2SC(=Nc3ccccc3)NC2=O)c(C)c1 (stereo not drawn)	none
O=C1NC(=O)/C(=C\c2ccc(-c3cccc(C(=O)O)c3)o2)S1	none
Cc1ccc(S(=O)(=O)N2CCSC2c2ccc(Br)cc2)cc1 (stereo not drawn)	ST2 inh 70.0%
C=CCn1c(SCC(=O)Nc2ccccc2[N+](=O)[O-])nc2sc(CC)cc2c1=O	ST2 inh 30.0%
COc1cc(C2C(C#N)=C(N)OC3=C2C(=O)CC(c2ccccc2)C3)ccc1OCc1ccccc1 (stereo not drawn)	ST2 inh 37.0%
CC(NC(=O)c1cc2ccccc2o1)c1ccccc1 (stereo not drawn)	none
O=C1/C(=C/c2ccc(Cl)c([N+](=O)[O-])c2)Sc2ccccc21	none
